# Screening data deposited in PubChem by several laboratories.
# Shown are actives, neighbours in structure and some others; about 3.2% of the full set was active somewhere.
# Pemphigus Ab inh – human desmoglein-3 autoantibody binding inhibition; DSG3-coupled beads, scFv-anti-DSG3-GFP binding, flow cytometry; hits give low values; P32926; binding (percent of control), % at 10 µM; 310,000 compounds, 0.48% hits;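 active = binding more than 3 SD below its plate's average and above zero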;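 also: hits lower antibody fragment binding to DSG3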
# NadD inh – inhibitors of Staphylococcus aureus NadD; inhibition, % at 20 µM; purified NadD enzyme, colorimetric absorbance read-out; 360,000 compounds, 0.78% hits; AID 602399; in the data active = inhibition above about 26%
# rCAG binder – binds r(CAG) RNA repeats | r(CAG) RNA repeat, TO-PRO-1 dye displacement fluorescence | inhibition, % at 3 µM | 370,000 compounds, 1.3% hits;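 active = inhibition above the plate cutoff, the mean of all test compounds on that plate plus 3 SD, cut at about 35% in these data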;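 also: higher means more dye released from RNA so lower well fluorescence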
# DAGLB inh – blocks human DAGLB lipase activity; Q8NCG7; HEK293T DAGLB membrane lysate, EnzChek fluorogenic substrate; inhibition, % at 5.17 µM; 340,000 compounds, 0.059% hits; AID 504411; in the data active = inhibition above about 34%
# Target sequence (Q8NCG7 whole entry, looked up): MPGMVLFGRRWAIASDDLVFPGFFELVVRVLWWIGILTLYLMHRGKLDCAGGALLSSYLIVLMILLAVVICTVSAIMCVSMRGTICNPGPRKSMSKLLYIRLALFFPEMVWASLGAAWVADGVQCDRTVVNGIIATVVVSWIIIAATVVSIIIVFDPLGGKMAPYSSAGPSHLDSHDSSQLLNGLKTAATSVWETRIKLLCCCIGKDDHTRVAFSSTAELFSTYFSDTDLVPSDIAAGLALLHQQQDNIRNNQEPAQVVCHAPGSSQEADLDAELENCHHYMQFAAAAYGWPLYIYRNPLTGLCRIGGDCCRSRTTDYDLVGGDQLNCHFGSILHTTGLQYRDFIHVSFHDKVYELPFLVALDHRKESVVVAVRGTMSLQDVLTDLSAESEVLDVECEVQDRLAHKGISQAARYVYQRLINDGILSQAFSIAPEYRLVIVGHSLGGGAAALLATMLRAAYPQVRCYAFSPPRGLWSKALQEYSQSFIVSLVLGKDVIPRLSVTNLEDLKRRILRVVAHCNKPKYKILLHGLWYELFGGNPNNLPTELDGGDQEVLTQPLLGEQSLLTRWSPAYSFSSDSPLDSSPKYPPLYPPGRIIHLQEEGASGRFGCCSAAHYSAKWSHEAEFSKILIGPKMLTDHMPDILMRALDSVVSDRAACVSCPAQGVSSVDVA
# MsrA inh – bovine MsrA inhibition. purified bovine MsrA, absorbance read-out. inhibition, % at 15.5 µM. 360,000 compounds, 0.75% hits. AID 651718; in the data active = inhibition above about 4.5%
# bovine MsrA act – activates bovine MsrA enzyme; purified bovine MsrA, absorbance read-out; 360,000 compounds, 0.3% hits; activation, % at 10.6 µM; in the data active = activation above about 7.5%
# Hits are given with their value; n = inactive; x = not tested or not shown.
SMILES,Pemphigus Ab inh,NadD inh,rCAG binder,DAGLB inh,MsrA inh,bovine MsrA act
O=C1CS/C(=N/N=C/c2ccncc2)N1,81,n,n,x,n,n
CC1CCCN1c1ccnc2cc(Cl)ccc12 (stereo not drawn),x,n,n,x,n,n
CC1COCC(C)N1S(=O)(=O)c1ccc2c(c1)CCN2C(=O)C1CCC1 (stereo not drawn),x,x,n,x,x,x
CCN1/C(=C/C(C)=C/c2sc3ccccc3[n+]2CC)Sc2ccccc21,23,n,n,n,n,n
CCCCn1c(-c2ccc(Br)cc2F)nc2c1c(=O)[nH]c(=O)n2CC(C)C,56,n,n,n,n,n
CC(C)OC(=O)C(C(=O)C(F)(F)F)c1cc(NS(=O)(=O)c2ccc3ccccc3c2)c2ccccc2c1O (stereo not drawn),n,55,x,n,x,n
COc1ccc(N2CCN(C(=S)Nc3cccc(C)c3C)CC2)cc1,49,n,n,n,n,n
COc1cccc(-c2cccc(-c3nc(C(=O)Nc4ccc(-c5ccccc5)cc4)cc4c3[C@H](CCO)N(S(=O)C(C)(C)C)C4)c2)c1 (stereo partly drawn),x,35,x,x,x,n
COc1ccc(N2CCN(S(=O)(=O)CCNC(=O)COc3cccc(OC)c3)CC2)cc1,54,n,n,n,n,n
COc1ccccc1N1CCN(C(=O)c2ccc(Cn3c(=O)[nH]c4ccsc4c3=O)cc2)CC1,n,n,n,n,n,n
Cc1c(Cl)cccc1NS(=O)(=O)c1ccc2c(c1)C1C=CCC1C(c1ccc(C(=O)O)cc1)N2 (stereo not drawn),n,33.6,x,n,x,n
COc1ccc(NC(=O)CN(C)S(=O)(=O)c2ccc(Br)s2)cc1,-21.5,n,n,n,n,n
COc1cccc(/C=N/NC(=O)c2ccc3nc[nH]c3c2)c1O,n,n,n,n,n,n
COC(=O)[C@H]1C[C@@]2(C)c3ccccc3N(S(=O)(=O)c3ccccc3)[C@H]2N1C(=O)CNC1CCCCC1,x,x,n,x,x,x
O=C(C[C@@H]1CC[C@H](NC(=O)c2ccc3c(c2)OCO3)[C@@H](CO)O1)NCc1ccc(F)cc1,x,x,n,x,n,x
Cc1ccc(C2=CC(=O)C[C@H](c3ccc4c(c3)OCO4)C2)cc1,n,n,n,n,n,n
COc1ccccc1Cc1c(-c2ccc(C)cc2)nc2c3ccccc3ccn12,x,x,n,x,n,x
CC1(C)C(/C=C/C=C/C=C/C=C2\N(CCCCS(=O)(=O)O)c3ccc4ccccc4c3C2(C)C)=[N+](CCCCS(=O)(=O)[O-])c2ccc3ccccc3c21,33,67,x,n,x,n
CCOc1ccc(N(CC(=O)NCc2ccc(Cl)cc2)S(=O)(=O)c2ccccc2)cc1,-57.1,n,n,n,n,n
O=C(N/N=C/C=C/c1ccc2c(c1)OCO2)c1ccc([N+](=O)[O-])cc1,n,n,n,n,n,n
O=C(Nc1ccc(S(=O)(=O)N2CCOCC2)cc1)c1nn(-c2ccc(F)cc2)ccc1=O,n,n,n,n,n,n
COc1cccc(N/C=C(\C#N)c2ccc(OCCCF)cc2)c1,72.6,n,n,n,n,n
O=C(c1ccc(-c2ccccc2)cc1)N1CCN(c2nc3ccccc3o2)CC1,69,n,n,n,n,n
COc1ccc(C2=NS(=O)(=O)N(C)C(C(=O)NCc3ccc4c(c3)OCO4)=C2)cc1OC,63,n,n,n,n,n
Oc1cccc(C=Nc2cccc3ccccc23)c1O,n,45,n,n,n,n
SMILES,Pemphigus Ab inh,NadD inh,rCAG binder,DAGLB inh,MsrA inh,bovine MsrA act
NS(=O)(=O)c1cc(C(=O)OCC(=O)Nc2ccc(Cl)cc2[N+](=O)[O-])ccc1Cl,n,n,n,n,n,n
CCCCOCCCNC(=O)C[C@H]1C[C@@]2(C(=O)OC)C(=C[C@H](C3CCCC3)O[C@@H]2C)N(Cc2cccc3ccccc23)C1=O,x,x,n,x,x,x
COC(=O)[C@]1(C)CN(C(=O)OC(C)(C)C)C2=C1C(=O)C[C@@](C)(C(=O)OC(C)(C)C)C2,x,x,n,x,x,x
CCOc1cc(OCC)cc(C(=O)N2CCC[C@H]2C(=O)N2CCC[C@H]2C(=O)N(C)Cc2ccccc2)c1,x,n,n,x,n,n
COc1ccc(NC(=O)CSc2nnnn2Cc2ccccc2)cc1,64.6,n,n,n,n,n
O=C(/C=C/c1ccc(Br)cc1)c1ccc(NC2=NCCCS2)cc1,n,n,n,n,4.8,n
COc1ccc(C2Nc3cccc4cccc(c34)N2)cc1Br,n,49,n,n,n,n
CCOC(=O)C1=C(CSc2nc(CC)c(C)cc2C#N)OC(N)=C(C#N)C1c1ccc(OC)cc1 (stereo not drawn),x,n,n,n,n,n
COC(=O)C1CN(Cc2ccc(F)cc2)CCS(=O)(=O)N1Cc1cn(CCOC(C)=O)nn1 (stereo not drawn),x,x,n,x,x,x
CN(CC(=O)NCC1CCCO1)S(=O)(=O)c1ccc2ccccc2c1 (stereo not drawn),n,n,n,n,n,n
CCCCc1cc(=O)oc2cc(C)cc(OCC(=O)NC(Cc3ccc(Cl)cc3)C(=O)O)c12 (stereo not drawn),x,n,40,n,n,n
COC(=O)CSc1nc(N)c2c3c(sc2n1)C(c1ccccc1)SC(c1ccccc1)C3 (stereo not drawn),n,50,x,n,x,n
O=C(CSC1=Nc2ccccc2C2CC=NN12)Nc1ccc(F)cc1Cl (stereo not drawn),30,n,n,n,n,n
NS(=O)(=O)c1ccc(N/N=C/c2ccc3c(c2)OCO3)c([N+](=O)[O-])c1,30.9,n,n,n,n,n
COc1ccc([C@H]2OC(=O)C[C@@H]2C(=O)N2CCCCC2)cc1OC,x,x,n,x,x,x
COc1cccc(-c2nc(CS(=O)CC(=O)NC3CCCCC3)c(C)o2)c1 (stereo not drawn),55.4,n,n,n,n,n
COC(=O)[C@]12C[C@H](CC(=O)NCc3cccc4ccccc34)C(=O)N(Cc3ccco3)C1=C[C@H](C1CCCC1)O[C@@H]2C,x,x,n,x,x,x
Cc1ccc(N2C(=O)C3C4C=CC(CNC(=S)N5CCN(c6cccc(C)c6)C(C)C5)(O4)C3C2=O)cc1 (stereo not drawn),83,n,n,n,n,n
COc1cc(C2Nc3cccc4cccc(c34)N2)ccc1OC(C)=O,n,47,x,n,x,n
Cc1cc(OC(=O)c2c(C)cc(OC(=O)c3c(C)cc(O)cc3O)cc2O)cc(O)c1C(=O)O,n,n,69,n,n,n
Cc1ccc(C)c(-c2cc(C(=O)Nc3nccs3)c3ccccc3n2)c1,n,n,n,n,n,n
Cc1cc(=O)[nH]c(N/N=C/c2ccc(F)cc2)n1,n,n,n,n,n,n
N#Cc1ccc(-c2nc3ccc(Cl)cn3c2Cc2ccccc2C(F)(F)F)cc1,x,n,n,x,n,n
COc1ccc(/C=N/Nc2nc(-c3ccc(Cl)cc3)cc(C(F)(F)F)n2)c(OC)c1,n,n,n,n,4.6,n
Cc1cc(C)cc(N(CC(=O)NC2CCC(C)CC2)S(=O)(=O)c2ccc(C(C)(C)C)cc2)c1 (stereo not drawn),x,x,n,x,x,x
CCOC(=O)c1sc(=S)[nH]c1C,x,n,n,n,n,8.4
CCN1C(=O)C2(C(C(=O)c3ccc(C)o3)=C(O)C(=O)N2CCCN2CCOCC2)c2ccccc21 (stereo not drawn),n,n,n,n,n,n
O=C(N=Nc1c(O)[nH]c2ccc(Cl)cc12)c1cc(-c2cccs2)nc2ccccc12,n,34,n,n,n,n
